The values below come from PMC7862700, “An all-to-all approach to the identification of sequence-specific readers for epigenetic DNA modifications on cytosine”.

The first test addresses T1, ETS2 (Homo sapiens, UniProt P15036 1-469).
T1 sequence: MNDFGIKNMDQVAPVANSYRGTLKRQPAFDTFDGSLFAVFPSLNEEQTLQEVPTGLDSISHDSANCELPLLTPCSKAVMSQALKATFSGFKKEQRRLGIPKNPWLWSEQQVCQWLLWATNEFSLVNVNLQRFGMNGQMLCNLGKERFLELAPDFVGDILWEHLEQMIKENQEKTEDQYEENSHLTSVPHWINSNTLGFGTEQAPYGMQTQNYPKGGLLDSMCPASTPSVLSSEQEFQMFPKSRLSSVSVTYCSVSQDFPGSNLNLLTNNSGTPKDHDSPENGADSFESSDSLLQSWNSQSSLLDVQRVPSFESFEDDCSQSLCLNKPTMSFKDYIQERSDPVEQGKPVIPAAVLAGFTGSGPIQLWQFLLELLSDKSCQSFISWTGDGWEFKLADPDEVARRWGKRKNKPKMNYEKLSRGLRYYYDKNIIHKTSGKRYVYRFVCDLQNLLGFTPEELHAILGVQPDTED
Description: DAPPL (digital affinity profiling via proximity ligation, sequencing); 10 mM Tris-HCl pH 7.5, 50 mM NaCl, 1 mM DTT, 4% glycerol, room temperature, 30 min; GST-TFs on glutathione beads, 16-mer random dsDNA library, 0.1% formaldehyde crosslink after washing; high values mean tight binding. As to conditions: protein: recombinant; tags: N-terminal GST; dsDNA, one strand shown. In outline:
(§1)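 Yeast served to express human transcription factors as GST fusions, which were then captured on glutathione beads and labelled with DNA barcodes. Pooled with a tag-only sample, they were incubated with 200 nmole of a 16-mer random double-stranded DNA library for 30 min at room temperature in Tris/NaCl/DTT/glycerol buffer, washed, crosslinked with 0.1% formaldehyde, ligated by proximity, amplified by PCR and sequenced. Dividing each hexamer's read frequency for a factor by its frequency for the tag-only sample gives the binding signal.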
As for AATCTT, the binding signal is 1.41 fold enrichment (6-mer frequency, TF over GST control).

With TTTGAT, the binding signal was 1.26 fold enrichment (6-mer frequency, TF over GST control).

With TCTATT, the binding signal was 1.23 fold enrichment (6-mer frequency, TF over GST control).

For TACGAT, the binding signal was 1.15 fold enrichment (6-mer frequency, TF over GST control).

Take CCCGTA: the binding signal is 1.2 fold enrichment (6-mer frequency, TF over GST control).

Turning to TTCTCG, the binding signal is 1.45 fold enrichment (6-mer frequency, TF over GST control).

Regarding GTAAAC, the binding signal is 1.28 fold enrichment (6-mer frequency, TF over GST control).

For the sequence GTTCTG, the binding signal was 1.05 fold enrichment (6-mer frequency, TF over GST control).

Turning to TTTAAG, the binding signal is 1.36 fold enrichment (6-mer frequency, TF over GST control).

CAAAAT: the binding signal was 1.2 fold enrichment (6-mer frequency, TF over GST control).

Turning to TACTCA, the binding signal was 1.19 fold enrichment (6-mer frequency, TF over GST control).

Take AAATAT: the binding signal is 1.37 fold enrichment (6-mer frequency, TF over GST control).

On to AATTAC, for which the binding signal was 1.36 fold enrichment (6-mer frequency, TF over GST control).

In the case of ATGAAC, the binding signal is 1.29 fold enrichment (6-mer frequency, TF over GST control).

TCTTTG: the binding signal was 1.19 fold enrichment (6-mer frequency, TF over GST control).

As for ATCCAT, the binding signal was 1.17 fold enrichment (6-mer frequency, TF over GST control).

Turning to ATCCCC, the binding signal was 1.29 fold enrichment (6-mer frequency, TF over GST control).

As for CTTGGG, the binding signal is 1.28 fold enrichment (6-mer frequency, TF over GST control).

Regarding AACATA, the binding signal was 1.23 fold enrichment (6-mer frequency, TF over GST control).

As to TCCTTT, the binding signal was 1.67 fold enrichment (6-mer frequency, TF over GST control).

Another test addresses T2, SPDEF (Homo sapiens, UniProt O95238 1-335).
T2 sequence: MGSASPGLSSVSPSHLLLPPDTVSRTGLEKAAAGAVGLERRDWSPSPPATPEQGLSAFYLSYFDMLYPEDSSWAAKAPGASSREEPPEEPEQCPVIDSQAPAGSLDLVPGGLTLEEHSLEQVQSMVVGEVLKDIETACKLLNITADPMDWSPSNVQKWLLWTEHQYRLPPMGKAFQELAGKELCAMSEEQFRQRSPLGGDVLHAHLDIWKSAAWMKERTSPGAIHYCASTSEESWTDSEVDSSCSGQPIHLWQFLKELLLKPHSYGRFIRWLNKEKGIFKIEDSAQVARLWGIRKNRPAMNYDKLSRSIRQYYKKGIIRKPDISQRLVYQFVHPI
Described as above. As to conditions: protein: recombinant; tags: N-terminal GST; dsDNA, one strand shown. A digest of the protocol: as §1
Consider TACGAA, for which the binding signal is 1.18 fold enrichment (6-mer frequency, TF over GST control).

CTGGAA: the binding signal is 1.16 fold enrichment (6-mer frequency, TF over GST control).

As to ATGCAT, the binding signal is 1.32 fold enrichment (6-mer frequency, TF over GST control).

For the sequence CTTCCT, the binding signal is 2.74 fold enrichment (6-mer frequency, TF over GST control).

In the case of TCGTTT, the binding signal was 1.12 fold enrichment (6-mer frequency, TF over GST control).

In the case of TCTCTC, the binding signal was 1.28 fold enrichment (6-mer frequency, TF over GST control).

On to GGTCTC, for which the binding signal is 1.93 fold enrichment (6-mer frequency, TF over GST control).

For the sequence CTACGG, the binding signal is 1.17 fold enrichment (6-mer frequency, TF over GST control).

For the sequence ATTGCA, the binding signal was 1.18 fold enrichment (6-mer frequency, TF over GST control).

As to TTGTGG, the binding signal was 1.31 fold enrichment (6-mer frequency, TF over GST control).

On to AATACG, for which the binding signal was 1.24 fold enrichment (6-mer frequency, TF over GST control).

For the sequence TACCAT, the binding signal is 1.16 fold enrichment (6-mer frequency, TF over GST control).

As to TTAAAC, the binding signal was 1.18 fold enrichment (6-mer frequency, TF over GST control).

In the case of CCTTAC, the binding signal is 1.33 fold enrichment (6-mer frequency, TF over GST control).

Take CTCTGA: the binding signal is 1.11 fold enrichment (6-mer frequency, TF over GST control).

For the sequence CTTGTA, the binding signal was 1.45 fold enrichment (6-mer frequency, TF over GST control).

As to TATAAT, the binding signal is 1.27 fold enrichment (6-mer frequency, TF over GST control).

For AAACAA, the binding signal is 1.27 fold enrichment (6-mer frequency, TF over GST control).

As to CTTCAC, the binding signal is 1.4 fold enrichment (6-mer frequency, TF over GST control).

Consider ATAAAT, for which the binding signal was 1.17 fold enrichment (6-mer frequency, TF over GST control).

As for AATCTT, the binding signal is 1.27 fold enrichment (6-mer frequency, TF over GST control).

TTTGAT: the binding signal is 1.12 fold enrichment (6-mer frequency, TF over GST control).

TCTATT: the binding signal is 1.37 fold enrichment (6-mer frequency, TF over GST control).

TACGAT: the binding signal is 1.11 fold enrichment (6-mer frequency, TF over GST control).

Take CCCGTA: the binding signal was 1.24 fold enrichment (6-mer frequency, TF over GST control).

Consider TTCTCG, for which the binding signal is 1.34 fold enrichment (6-mer frequency, TF over GST control).

For GTAAAC, the binding signal was 1.17 fold enrichment (6-mer frequency, TF over GST control).

As to GTTCTG, the binding signal was 1 fold enrichment (6-mer frequency, TF over GST control).

As for TTTAAG, the binding signal was 1.44 fold enrichment (6-mer frequency, TF over GST control).

With CAAAAT, the binding signal is 1.1 fold enrichment (6-mer frequency, TF over GST control).

As for TACTCA, the binding signal was 1.18 fold enrichment (6-mer frequency, TF over GST control).

Regarding AAATAT, the binding signal was 1.35 fold enrichment (6-mer frequency, TF over GST control).

With AATTAC, the binding signal was 1.24 fold enrichment (6-mer frequency, TF over GST control).

In the case of ATGAAC, the binding signal is 1.18 fold enrichment (6-mer frequency, TF over GST control).

As to TCTTTG, the binding signal is 1.06 fold enrichment (6-mer frequency, TF over GST control).

For the sequence ATCCAT, the binding signal was 1.17 fold enrichment (6-mer frequency, TF over GST control).

ATCCCC: the binding signal was 1.41 fold enrichment (6-mer frequency, TF over GST control).

On to CTTGGG, for which the binding signal is 1.21 fold enrichment (6-mer frequency, TF over GST control).

Consider AACATA, for which the binding signal was 1.19 fold enrichment (6-mer frequency, TF over GST control).

On to TCCTTT, for which the binding signal was 1.76 fold enrichment (6-mer frequency, TF over GST control).

A further test deals with T3, ETV7 (Homo sapiens, UniProt Q9Y603 1-341).
T3 sequence: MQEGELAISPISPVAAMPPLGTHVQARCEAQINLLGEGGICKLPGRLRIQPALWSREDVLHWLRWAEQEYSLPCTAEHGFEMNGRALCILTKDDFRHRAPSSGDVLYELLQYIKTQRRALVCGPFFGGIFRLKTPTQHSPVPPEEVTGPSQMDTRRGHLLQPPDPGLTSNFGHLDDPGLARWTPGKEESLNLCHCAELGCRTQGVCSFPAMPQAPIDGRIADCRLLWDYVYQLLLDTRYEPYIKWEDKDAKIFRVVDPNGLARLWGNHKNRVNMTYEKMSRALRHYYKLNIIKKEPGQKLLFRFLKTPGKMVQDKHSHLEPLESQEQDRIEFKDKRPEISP
The description is as above. As to conditions: protein: recombinant; tags: N-terminal GST; dsDNA, one strand shown. In outline: as §1
With TACGAA, the binding signal is 1.31 fold enrichment (6-mer frequency, TF over GST control).

Consider CTGGAA, for which the binding signal is 1.32 fold enrichment (6-mer frequency, TF over GST control).

With ATGCAT, the binding signal is 1.21 fold enrichment (6-mer frequency, TF over GST control).

Turning to CTTCCT, the binding signal is 2.76 fold enrichment (6-mer frequency, TF over GST control).

As for TCGTTT, the binding signal is 1.31 fold enrichment (6-mer frequency, TF over GST control).

Turning to TCTCTC, the binding signal is 1.11 fold enrichment (6-mer frequency, TF over GST control).

On to GGTCTC, for which the binding signal is 2.04 fold enrichment (6-mer frequency, TF over GST control).

As for CTACGG, the binding signal was 1.28 fold enrichment (6-mer frequency, TF over GST control).

ATTGCA: the binding signal was 1.17 fold enrichment (6-mer frequency, TF over GST control).

On to TTGTGG, for which the binding signal was 1.34 fold enrichment (6-mer frequency, TF over GST control).

For AATACG, the binding signal is 1.12 fold enrichment (6-mer frequency, TF over GST control).

Take TACCAT: the binding signal was 1.16 fold enrichment (6-mer frequency, TF over GST control).

Consider TTAAAC, for which the binding signal is 1.14 fold enrichment (6-mer frequency, TF over GST control).

CCTTAC: the binding signal is 1.36 fold enrichment (6-mer frequency, TF over GST control).

As for CTCTGA, the binding signal is 1.34 fold enrichment (6-mer frequency, TF over GST control).

For CTTGTA, the binding signal is 1.17 fold enrichment (6-mer frequency, TF over GST control).

Consider TATAAT, for which the binding signal is 1.17 fold enrichment (6-mer frequency, TF over GST control).

Turning to AAACAA, the binding signal is 1.28 fold enrichment (6-mer frequency, TF over GST control).

For the sequence CTTCAC, the binding signal was 1.45 fold enrichment (6-mer frequency, TF over GST control).

For ATAAAT, the binding signal was 1.14 fold enrichment (6-mer frequency, TF over GST control).

In the case of AATCTT, the binding signal is 1.31 fold enrichment (6-mer frequency, TF over GST control).

Take TTTGAT: the binding signal was 1.28 fold enrichment (6-mer frequency, TF over GST control).

For the sequence TCTATT, the binding signal was 1.11 fold enrichment (6-mer frequency, TF over GST control).

TACGAT: the binding signal was 1.07 fold enrichment (6-mer frequency, TF over GST control).

Turning to CCCGTA, the binding signal is 1.12 fold enrichment (6-mer frequency, TF over GST control).

Regarding TTCTCG, the binding signal was 1.48 fold enrichment (6-mer frequency, TF over GST control).

On to GTAAAC, for which the binding signal was 1.18 fold enrichment (6-mer frequency, TF over GST control).

With GTTCTG, the binding signal is 1.07 fold enrichment (6-mer frequency, TF over GST control).

In the case of TTTAAG, the binding signal is 1.33 fold enrichment (6-mer frequency, TF over GST control).

On to CAAAAT, for which the binding signal is 1.28 fold enrichment (6-mer frequency, TF over GST control).

For the sequence TACTCA, the binding signal was 1.06 fold enrichment (6-mer frequency, TF over GST control).

For AAATAT, the binding signal is 1.4 fold enrichment (6-mer frequency, TF over GST control).

For AATTAC, the binding signal was 1.36 fold enrichment (6-mer frequency, TF over GST control).

Take ATGAAC: the binding signal was 1.2 fold enrichment (6-mer frequency, TF over GST control).

TCTTTG: the binding signal is 1.27 fold enrichment (6-mer frequency, TF over GST control).

For the sequence ATCCAT, the binding signal was 1.11 fold enrichment (6-mer frequency, TF over GST control).

Turning to ATCCCC, the binding signal was 1.3 fold enrichment (6-mer frequency, TF over GST control).

As for CTTGGG, the binding signal was 1.3 fold enrichment (6-mer frequency, TF over GST control).

With AACATA, the binding signal was 1.31 fold enrichment (6-mer frequency, TF over GST control).

In the case of TCCTTT, the binding signal is 1.59 fold enrichment (6-mer frequency, TF over GST control).
